Laboratory results reported in PubChem BioAssay AID1817 (Sanford-Burnham Center for Chemical Genomics, 2009).
The whole screen tested about 290,000 compounds, of which about 50 (0.02%) were called active. Shown is part of a subset that was picked to be rich in actives. Entries with a potency or affinity are not part of this list. Values without a mark were called inactive.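 How the source made its calls: active means displacement of at least 50% at 20 µM, with a fluorescence ratio check between 0.3 and a set limit; inactive means the rest.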

Each compound was assayed against E3 ubiquitin-protein ligase SIAH1 (Homo sapiens) (UniProt Q8IUQ4) (assay: Siah-1 peptide-binding antagonists, primary screen, biochemical, fluorescence polarization, rhodamine-plectin, uHTS (AID 1817;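 further: plate controls were Siah plus tracer with DMSO for no effect and tracer alone without Siah for full effect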)). Settings: Siah-1 / rhodamine-plectin peptide fluorescence polarization; at 20 µM; hits give high values.
Chain of E3 ubiquitin-protein ligase SIAH1 (Homo sapiens) (Q8IUQ4 whole entry, looked up): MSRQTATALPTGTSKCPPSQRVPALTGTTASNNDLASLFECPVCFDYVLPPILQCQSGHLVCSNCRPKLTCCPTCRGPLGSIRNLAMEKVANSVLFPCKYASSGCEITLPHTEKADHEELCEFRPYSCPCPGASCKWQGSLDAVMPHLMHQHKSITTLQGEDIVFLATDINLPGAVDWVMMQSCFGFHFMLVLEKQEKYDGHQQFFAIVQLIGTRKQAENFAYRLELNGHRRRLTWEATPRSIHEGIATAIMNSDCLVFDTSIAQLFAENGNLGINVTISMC

Q: For `CC(C)N1CCC(N2CCN(C/C=C/c3ccc(F)cc3)CC2CCO)CC1` (centres undefined), which displacement is on record?
A: 12%

Q: With `Cc1ccsc1C=Nc1ccc(O)cc1` as the compound, how does the displacement read?
A: 55.3% (active)

Q: For `O=C(Nc1ccc(Br)cc1)c1ccc(N2C(=O)C3CCCCC3C2=O)cc1` (centres undefined), which displacement is on record?
A: -1%

Q: Which displacement does the source give for `Cc1cccc(N2CCN(C(=O)c3ccc(NC(=O)C4CCCO4)cc3)CC2C)c1` (centres undefined) here?
A: 1.8%

Q: With `C=CCn1c(SCCC)nc(O)cc1=O` as the compound, how does the displacement read?
A: 3%

Q: Which displacement does the source give for `O=C(Nc1ccc(S(=O)(=O)N2CCOCC2)cc1)c1ccc(F)cc1` here?
A: 10.6%

Q: How did the displacement turn out when `O=C(Nc1ccc(S(=O)(=O)N2CCOCC2)cc1)c1ccc(S(=O)(=O)N2CCOCC2)cc1` was run?
A: -5.8%

Q: For `Cc1[nH]c2ccccc2c1CCNC(=O)c1ccc2c(c1[N+](=O)[O-])C(=O)c1ccccc1C2=O`, which displacement is on record?
A: 22.7%

Q: Which displacement does the source give for `Cc1oc2c(C)c3oc(=O)c(CC(=O)N[C@@H](CC(C)C)C(=O)N[C@@H](Cc4ccccc4)C(=O)O)c(C)c3cc2c1C` here?
A: 30.3%

Q: How did the displacement turn out when `O=C(COC(=O)c1ccc2c(c1Cl)C(=O)c1ccccc1C2=O)NC1CC1` was run?
A: -3.3%

Q: For `CCO/C=C1\C(=O)N(c2ccccc2)C(=O)c2ccccc21`, which displacement is on record?
A: 1.1%

Q: How did the displacement turn out when `COC(=O)c1ccc2c(c1O)C(=O)c1ccccc1C2=O` was run?
A: 71.8% (active)

Q: For `Cc1ccc(S(=O)(=O)N2CCN(C(=O)c3cccs3)CC2)cc1C`, which displacement is on record?
A: -2%

Q: How did the displacement turn out when `COc1cc(NS(=O)(=O)c2ccc(NC(=O)/C(=C/c3ccccc3Cl)NC(=O)c3ccccc3)cc2)nc(OC)n1` was run?
A: 13.9%

Q: How did the displacement turn out when `COc1ccccc1C(=O)Nc1ccnn1C1CCN(Cc2ccc3nonc3c2)CC1` was run?
A: 7.2%

Q: For `CCN(CC)CCOC(=O)c1ccc(N/C=C(/C#N)c2nc(-c3ccc(OC)cc3)cs2)cc1`, which displacement is on record?
A: 8.3%

Q: `CC(=O)Nc1ccc(N=Cc2c(O)ccc3ccccc23)cc1` was tested. Which displacement did it give?
A: -0.3%

Q: Which displacement does the source give for `Cc1nc(N)sc1-c1csc(Nc2ccccc2)n1` here?
A: 3.2%

Q: With `Nc1c(O)ccc2c1C(=O)c1ccccc1C2=O` as the compound, how does the displacement read?
A: 14.9%

Q: Which displacement does the source give for `Oc1ccccc1/C=N/NC(=S)NC1CC2CC1C1C=CCC21` (centres undefined) here?
A: 2.4%

Q: How did the displacement turn out when `COc1cc([N+](=O)[O-])ccc1NC(=S)Nc1cccc(C(=O)O)c1` was run?
A: -2.6%

Q: For `COC(=O)c1cc2ccccc2oc1=O`, which displacement is on record?
A: -2.6%

Q: Which displacement does the source give for `CC(C)(C)c1nnc(N/N=C/c2ccccc2)n(N)c1=O` here?
A: 51.9% (active)

Q: How did the displacement turn out when `O=C1C=C(Nc2ccccc2)c2ccccc2C1=O` was run?
A: 45.4%

Q: How did the displacement turn out when `COc1ccccc1CN1CC(C(=O)N(C)Cc2ccc(C)o2)CCC1=O` (centres undefined) was run?
A: -3.9%

Q: `CCO/C=C1/C(=O)N(CC)c2ccccc21` was tested. Which displacement did it give?
A: -7.3%

Q: How did the displacement turn out when `COC(=O)CCSc1nc(N2CCOCC2)c2c(c1C#N)CC(C)(C)OC2` was run?
A: 1.2%

Q: `O=C(/C=C/c1ccc(OCCCF)cc1)NCc1ccc(Cl)cc1` was tested. Which displacement did it give?
A: 33.7%

Q: With `CCC(NC(=O)CCc1c(C)c2cc3c(C)c(C)oc3cc2oc1=O)C(=O)N[C@@H](Cc1ccccc1)C(=O)O` (some centres undefined) as the compound, how does the displacement read?
A: 34.5%

Q: With `C/C(=N\OC(=O)Nc1ccccc1)c1cnn(-c2cc(C(F)(F)F)cc(C)n2)c1C` as the compound, how does the displacement read?
A: 5.7%

Q: Which displacement does the source give for `Cc1ccc(NC2=CC(=O)C(=O)c3ccccc32)cc1` here?
A: 3.3%

Q: For `CCc1nnc(NC(=O)c2ccc(COc3ccccc3Cl)o2)s1`, which displacement is on record?
A: 5.6%

Q: Which displacement does the source give for `COc1ccc(C2=[N+]([O-])C(C)(C)C(c3ccccc3)=N2)cc1` here?
A: 6.6%

Q: For `N#Cc1ccc(NC(=O)CNc2cc(S(=O)(=O)N3CCOCC3)ccc2NCC2CCCO2)cc1` (centres undefined), which displacement is on record?
A: -0.4%

Q: With `CCc1nnc(NS(=O)(=O)c2ccc(NC(=S)NC(=O)/C=C/c3ccc(F)cc3)cc2)s1` as the compound, how does the displacement read?
A: 12.9%

Q: Which displacement does the source give for `CC(NC(=O)C1CCCN(S(=O)(=O)c2cccs2)C1)c1ccccc1` (centres undefined) here?
A: 0.2%

Q: How did the displacement turn out when `COc1ccc(C(CNC(=O)C(C)c2ccc3cc(OC)ccc3c2)N(C)C)cc1` (centres undefined) was run?
A: 5.2%

Q: For `CCOC(=O)CN1C(=O)CN(c2ccc(C)cc2)C1=O`, which displacement is on record?
A: 5.5%

Q: With `CN1C(=O)NC(c2ccccc2[N+](=O)[O-])C2=C1CC(C)(C)CC2=O` (centres undefined) as the compound, how does the displacement read?
A: 4.2%

Q: `CN(c1ccccc1)c1ccc(/C=c2\s/c(=C(/C#N)C(=O)C(C)(C)C)n(Cc3ccco3)c2=O)cc1` was tested. Which displacement did it give?
A: 102% (active)

Q: For `CCOC(=O)c1ccc(-n2c(O)c(/C=N/NC(=O)C3COc4ccccc4O3)c3ccccc3c2=O)cc1` (centres undefined), which displacement is on record?
A: -6%

Q: With `O=c1[nH]n(-c2ccccc2)c(=O)c2ccccc12` as the compound, how does the displacement read?
A: 0%

Q: Which displacement does the source give for `Cc1c(C)n(C(=O)CSc2ncn[nH]2)c2ccccc12` here?
A: -4.9%

Q: With `CCO/C=C1/C(=O)N(Cc2ccccc2)C(=O)c2ccccc21` as the compound, how does the displacement read?
A: 55.6% (active)

Q: How did the displacement turn out when `CSc1ccc(/C=C/C(=O)N2CCCN(C)CC2)cc1` was run?
A: 4%

Q: `O=C(Nc1ccc(S(=O)(=O)Nc2nccs2)cc1)/C(=C/c1ccccc1Cl)NC(=O)c1ccccc1` was tested. Which displacement did it give?
A: 54.4% (active)

Q: With `CCOCCCNc1nc2c(C)cccn2c(=O)c1/C=C1\SC(=S)N(CC(C)C)C1=O` as the compound, how does the displacement read?
A: -1.2%

Q: How did the displacement turn out when `CC(NC(=O)C(=O)c1cn(CC(=O)N2CCOCC2)c2ccccc12)c1ccccc1` (centres undefined) was run?
A: 1.9%

Q: `COc1ccc(-c2nc(CN3CCN(Cc4cccc(F)c4)CC3)c(C)o2)cc1` was tested. Which displacement did it give?
A: 13.6%

Q: With `CCOCCCNc1nc2c(C)cccn2c(=O)c1/C=C1\SC(=S)N(C(C)CC)C1=O` (centres undefined) as the compound, how does the displacement read?
A: 53.2% (active)

Q: How did the displacement turn out when `COc1ccc(C(=O)N2CCC(O)(c3ccc(Cl)cc3)CC2)cc1OC` was run?
A: -8.7%

Q: `COc1ccccc1NC(=O)CN(Cc1ccco1)C(=O)c1ccc(-n2nc(C)cc2C)cc1` was tested. Which displacement did it give?
A: -1.4%

Q: How did the displacement turn out when `Cc1ccccc1Nc1nc(-c2sc(NC(=O)c3ccccc3)nc2C)cs1` was run?
A: -5.4%

Q: `CCOC(=O)c1nn(-c2cccc(OC)c2)c2nc(CC)c(C#N)c(=O)n12` was tested. Which displacement did it give?
A: 12.2%

Q: With `CN(C)C(=O)c1ccc2c(c1[N+](=O)[O-])C(=O)c1ccccc1C2=O` as the compound, how does the displacement read?
A: 60.6% (active)

Q: How did the displacement turn out when `O=C(CCC1CCCC1)N1CCN(C(=O)c2ccco2)CC1` was run?
A: -6%

Q: Which displacement does the source give for `CCN(CC)CCOC(=O)c1ccc(N/C=C(/C#N)c2nc(-c3cccc(OC)c3)cs2)cc1` here?
A: -5.2%

Q: How did the displacement turn out when `CCN(CC)CCOC(=O)c1ccc(N/C=C(/C#N)c2nc(-c3ccc4c(c3)OCO4)cs2)cc1` was run?
A: 2.3%

Q: `CC(SCc1ccccc1)C(=O)Nc1ccccc1Br` (centres undefined) was tested. Which displacement did it give?
A: -6.3%
